The supplement of paper PMC6555819

Tested on: FXR:RXRa (NR concentration 270 nM, RXRa partner concentration 90 nM)
Test: PBM binding z-score (relative to random genomic background probes); higher = stronger binding; sequences stand for … in GC…GCGATTGACAGCGTAGAATGAAGG
Outline: (§1)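 Binding buffer was PBS pH 7.4 with 2% milk, 0.02% Triton X-100, 1 mM DTT, 0.2 mg/mL BSA and 0.4 mg/ml salmon testes DNA. In it, ligand-free nuclear receptor dimers were incubated 1 h on custom Agilent 4×180K protein-binding microarrays carrying double-stranded probes. Antibodies against each partner (one per run) detected binding, and z-scores were calculated against random background probes after regression normalization of scanned fluorescence.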

| Sequence | PBM binding z-score |
| --- | --- |
| GGAACGAGGGCAAAGCTGATAGCATCTGTCGACG | 0.392 |
| CCTAGCAGGACAATCTGGGTCACTCAAGGCTTGA | 1.05 |
| CGAACGAGGGCATGAGTCGATAGCAAATGCCGAT | 0.37 |
| TAGCCTAGGTCATGCGGGCCAGTAAAGTGTCGGC | 3.65 |
| CGTTACGGGTCACTGACAGGTTATAGCATTTGGA | 5.82 |
| AGAATCAGGTTACCAAAGATCAGGGAAACGCTTG | 0.0425 |
| CCTACTGGGCCAAAAAGGTCATCGATGCCGATAA | 3.69 |
| ATATGTACGTTAAGGGTCATTCAGGTTGGTTCGC | 4.5 |
| TCTCGGAGGATACGAAGGTCAGAGCTTTCCAGAG | 0.399 |
| TCATATAGGTAAAGGTGAAAGTGGAACGATATGA | 0.702 |
| CCTGCTAGGTCAATGGCCAGCTAAAGCAGCTCGC | 3.11 |
| TCGGACAGGTGAAGGTAACTCAGGTACGCAGTCG | 0.451 |
| TCATATAGGTAAAACGTGAAAGTCGGTGTGGTAA | 0.91 |
| GCAGACAGGTGAAACGCAGGTAACTCACGGTGGC | -0.0802 |
| CGTCCAAGGTCAGAGAGGTCAGGGAATGCCGAGT | 6.63 |
| GCTCGGAGGACAAGCTCAGAGCTTTGTCCGTAGA | -0.583 |
| TGTAGTTGGTCACGGAGGTCACACACGACGGGTA | 3.41 |
| CAAACTAGGTCAAGAGGTCACAGTCCGCTTCCCG | 6.79 |
| CAAACTAGGTCAAGAGGTCGAAGTCCGCTTCCCG | 5.04 |
| GCCTACGGGTCAAAGGTTATAGCATGAATAGAAT | 7.04 |

| Sequence | PBM binding z-score |
| --- | --- |
| TAGCCTAGGTCATGGGCCAGCATACCACGCGAAC | 4.04 |
| CGAACTGGGTCATCCAGGACAGTGAATACATTGA | 3.3 |
| CCAGACAGGTGAAAGATAACTCAGTCTGGTACGC | -0.034 |
| CCTACTGGGCCATCAGGTCATTGTTATCAACGTT | 1.46 |
| CGAACTAGGACAAGGACAGTGAATCTCCGCACGC | 0.182 |
| CAGCCTAGGTCACGGCCAGTATAGGAGGAACGTT | 4.98 |
| TCATATAGGTAAATGCTAGGTGAAAGCCCGATCT | 0.778 |
| GCTCGGACGACAAGGTCAGAGCTTTGTCCGTAGA | 1.39 |
| CAAGCTAGGTCACGAAAGGTCAAAGTCGAATGAC | 7.45 |
| TAGGCTAGGTCATGGGCCAGTATACCACGCGAAC | 4.91 |
| GCAGACAGGTGAAACGCAGGTAAATCAGGGTGGC | -0.326 |
| CCTTACGGGTCAAGGTTATTGCACGGGTGGTACG | 5.1 |
| ACTGACAGGTGATGAAGGTAACTCAGGCTATCAT | -0.15 |
| CAAACTAGGTCATCGGAAGGTCAAAGTCCGCATG | 6.11 |
| CAAACTAGGTAACGAAAGGTCAAAGTCGAATGAC | 4.96 |
| TCTCGGAGGACCCGAAGGTCAGAGCTTTCCAGAG | 0.805 |
| AACACAGGGTCATCGTAGGCCAGAGTACGCACAG | 7.22 |
| AGAATGAGGTTATTAAGATCCGGGAATTGCGGTC | 1.33 |
| TCATATAGGTAAATGCTAGATGAAAGTCCGATCT | 0.267 |
| CCTGCTAGGTCATGGTAAGCTAATCTACAGTATG | 3.82 |

Tested on: LXRa:RXRa (NR concentration 270 nM, RXRa partner concentration 90 nM)
Test: as above
Outline: as §1

| Sequence | PBM binding z-score |
| --- | --- |
| GGAACGAGGGCAAAGCTGATAGCATCTGTCGACG | 0.366 |
| CCTAGCAGGACAATCTGGGTCACTCAAGGCTTGA | 0.686 |
| CGAACGAGGGCATGAGTCGATAGCAAATGCCGAT | 0.268 |
| TAGCCTAGGTCATGCGGGCCAGTAAAGTGTCGGC | 3.17 |
| CGTTACGGGTCACTGACAGGTTATAGCATTTGGA | 4.13 |
| AGAATCAGGTTACCAAAGATCAGGGAAACGCTTG | 4.27 |
| CCTACTGGGCCAAAAAGGTCATCGATGCCGATAA | 4.2 |
| ATATGTACGTTAAGGGTCATTCAGGTTGGTTCGC | 4.13 |
| TCTCGGAGGATACGAAGGTCAGAGCTTTCCAGAG | 0.672 |
| TCATATAGGTAAAGGTGAAAGTGGAACGATATGA | 1.31 |
| CCTGCTAGGTCAATGGCCAGCTAAAGCAGCTCGC | 2.72 |
| TCGGACAGGTGAAGGTAACTCAGGTACGCAGTCG | 1.52 |
| TCATATAGGTAAAACGTGAAAGTCGGTGTGGTAA | 0.644 |
| GCAGACAGGTGAAACGCAGGTAACTCACGGTGGC | 0.186 |
| CGTCCAAGGTCAGAGAGGTCAGGGAATGCCGAGT | 5.17 |
| GCTCGGAGGACAAGCTCAGAGCTTTGTCCGTAGA | -0.885 |
| TGTAGTTGGTCACGGAGGTCACACACGACGGGTA | 3.44 |
| CAAACTAGGTCAAGAGGTCACAGTCCGCTTCCCG | 5.84 |
| CAAACTAGGTCAAGAGGTCGAAGTCCGCTTCCCG | 4.11 |
| GCCTACGGGTCAAAGGTTATAGCATGAATAGAAT | 5.56 |

| Sequence | PBM binding z-score |
| --- | --- |
| TAGCCTAGGTCATGGGCCAGCATACCACGCGAAC | 3.14 |
| CGAACTGGGTCATCCAGGACAGTGAATACATTGA | 1.9 |
| CCAGACAGGTGAAAGATAACTCAGTCTGGTACGC | 0.0578 |
| CCTACTGGGCCATCAGGTCATTGTTATCAACGTT | 1.31 |
| CGAACTAGGACAAGGACAGTGAATCTCCGCACGC | -0.241 |
| CAGCCTAGGTCACGGCCAGTATAGGAGGAACGTT | 3.61 |
| TCATATAGGTAAATGCTAGGTGAAAGCCCGATCT | 0.754 |
| GCTCGGACGACAAGGTCAGAGCTTTGTCCGTAGA | 1.19 |
| CAAGCTAGGTCACGAAAGGTCAAAGTCGAATGAC | 8.14 |
| TAGGCTAGGTCATGGGCCAGTATACCACGCGAAC | 3.13 |
| GCAGACAGGTGAAACGCAGGTAAATCAGGGTGGC | -0.128 |
| CCTTACGGGTCAAGGTTATTGCACGGGTGGTACG | 3.67 |
| ACTGACAGGTGATGAAGGTAACTCAGGCTATCAT | -0.398 |
| CAAACTAGGTCATCGGAAGGTCAAAGTCCGCATG | 5.83 |
| CAAACTAGGTAACGAAAGGTCAAAGTCGAATGAC | 7.4 |
| TCTCGGAGGACCCGAAGGTCAGAGCTTTCCAGAG | 0.637 |
| AACACAGGGTCATCGTAGGCCAGAGTACGCACAG | 6.21 |
| AGAATGAGGTTATTAAGATCCGGGAATTGCGGTC | 2.41 |
| TCATATAGGTAAATGCTAGATGAAAGTCCGATCT | 0.34 |
| CCTGCTAGGTCATGGTAAGCTAATCTACAGTATG | 2.46 |
